# Measured values: PubChem BioAssay (Tox21)
# Several values for one entry are separate records, joined by “and”; a condition that tells them apart may be missing. Equal entries are not always repeated. Records with an inconclusive call do not appear. Entries that show only a call come without a potency. More than one record can exist for a structure, and the calls need not agree. Activity calls are given as the source filed them. Unless noted, calls follow the shape of the dose curve; as a rule, active = well fitted curve in the direction sought with a large enough effect in the repeat runs; inconclusive = weak or mixed curves; inactive = no such curve, though single readings can be large; an effect the other way counts as inactive or inconclusive. Non-standard residues stand in square brackets, D forms with d. Residues, ends and D or L forms follow the SMILES beside them. pGlu = O=C1CC[C@@H](C(=O)O)N1
# Experiments:
# [1] = qHTS assay to identify aromatase inhibitors - cell viability counter screen (AID 743084);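 also: cells stimulated with testosterone during compound exposure; nearly all actives have a fitted effect of over 55% in size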; also: potency is read from the fitted curve at half-maximal effect
# [2] = qHTS assay to identify small molecule that activate the aryl hydrocarbon receptor (AhR) signaling pathway - cell viability counter screen (AID 743086); also: nearly all actives have a fitted effect of over 45% in size; also: potency is read from the fitted curve at half-maximal effect
# Outline: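 Cytotoxicity counter screen: CellTiter-Fluor signal (30 min, 37 C) in 4000 HepG2 cells/well carrying the DRE-luciferase reporter, following 24 h compound exposure at 37 C.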
# [3] = biological target: Peroxisome proliferator-activated receptor gamma (Homo sapiens) (UniProt P37231); test: qHTS assay to identify small molecule agonists of the peroxisome proliferator-activated receptor gamma (PPARg) signaling pathway (AID 743094; active = well fitted activation curve with a large enough effect in the signal ratio in the repeat runs, not every such curve was filed as active; the % refers to the signal ratio)
# Chain of Peroxisome proliferator-activated receptor gamma (Homo sapiens) (P37231 whole entry, looked up): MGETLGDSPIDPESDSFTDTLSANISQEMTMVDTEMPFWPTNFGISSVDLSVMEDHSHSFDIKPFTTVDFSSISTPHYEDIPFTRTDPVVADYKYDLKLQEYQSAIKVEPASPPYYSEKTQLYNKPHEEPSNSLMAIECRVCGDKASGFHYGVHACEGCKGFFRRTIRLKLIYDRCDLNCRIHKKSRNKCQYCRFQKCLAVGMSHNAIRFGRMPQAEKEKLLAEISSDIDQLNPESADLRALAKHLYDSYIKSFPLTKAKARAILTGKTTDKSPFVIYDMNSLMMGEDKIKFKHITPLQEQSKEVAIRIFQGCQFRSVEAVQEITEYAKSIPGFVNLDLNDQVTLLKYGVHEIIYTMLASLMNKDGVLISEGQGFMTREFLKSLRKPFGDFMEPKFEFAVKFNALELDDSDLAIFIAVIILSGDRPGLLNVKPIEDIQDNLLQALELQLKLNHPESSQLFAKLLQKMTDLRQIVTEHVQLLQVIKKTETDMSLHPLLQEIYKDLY
# Outline: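 Beta-lactamase FRET fluorescence was the read-out after a 1 h room-temperature substrate step, following 17 h compound treatment at 37C of HEK293H cells expressing a UAS-driven bla reporter responsive to PPARg.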
# [4] = qHTS assay to identify small molecule phospholipidosis (PLD) inducers (AID 1259344; active = well fitted curve in the direction sought with a large enough effect; an effect the other way counts as inactive or inconclusive)
# Outline: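 Phospholipidosis is scored by imaging LipidTOX-stained pits in HepG2 cells exposed to compound for 24 h at 37 C; pit counts and integrated intensities per well and per cell serve as outputs.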
# [5] = biological target: Nuclear receptor subfamily 1 group I member 2 (Rattus norvegicus) (UniProt Q9R1A7); test: Rat pregnane X receptor (rPXR) activation by small molecules, qHTS assay (AID 1346983); details: rPXR luciferase reporter cells, One-Glo luminescence, 24 h; max activation: stronger effect = higher value; also: nearly all actives have a fitted effect of over 20% in size; also: potency is read from the fitted curve at half-maximal effect
# Chain of Nuclear receptor subfamily 1 group I member 2 (Rattus norvegicus) (Q9R1A7 whole entry, looked up): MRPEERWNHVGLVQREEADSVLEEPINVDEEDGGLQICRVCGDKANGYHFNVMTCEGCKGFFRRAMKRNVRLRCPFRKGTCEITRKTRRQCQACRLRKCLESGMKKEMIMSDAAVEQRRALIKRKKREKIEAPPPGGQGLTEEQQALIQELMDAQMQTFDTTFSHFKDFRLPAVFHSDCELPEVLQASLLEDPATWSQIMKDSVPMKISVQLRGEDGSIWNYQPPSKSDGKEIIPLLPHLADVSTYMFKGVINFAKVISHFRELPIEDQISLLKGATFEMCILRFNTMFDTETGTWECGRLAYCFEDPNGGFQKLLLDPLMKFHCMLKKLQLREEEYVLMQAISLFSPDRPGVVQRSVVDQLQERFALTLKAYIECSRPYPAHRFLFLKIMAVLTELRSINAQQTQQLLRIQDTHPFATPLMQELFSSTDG
# Outline: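 Luminescent readout (One-Glo luciferase, 30 min room temperature) followed 24 hr compound treatment at 37 C of rPXR cells plated 2,000 per well and preincubated 5hr; qHTS format with compounds delivered in DMSO.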
# [6] = biological target: Nuclear receptor subfamily 1 group I member 2 (Homo sapiens) (UniProt O75469); test: CYP3A4 induction through human pregnane X receptor (PXR) by small molecules, qHTS assay (AID 1346984); also: nearly all actives have a fitted effect of over 40% in size
# Outline: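 Luminescence readout: luciferase signal after One-Glo (30 min, room temperature), following 3 h at 37C with 3uM final Luciferin-IPA P450 substrate. Cells were DPX-2 (HepG2, PXR/CYP3A4-luc co-transfected) dosed for 24 h.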
# [7] = biological target: Nuclear receptor subfamily 1 group I member 2 (Homo sapiens) (UniProt O75469); test: Human pregnane X receptor (PXR) activation by small molecules, qHTS assay (AID 1346985); also: nearly all actives have a fitted effect of over 40% in size; also: potency is read from the fitted curve at half-maximal effect
# Outline: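 DPX-2 cells (HepG2 co-transfected with a PXR response element and a CYP3A4-promoter luciferase construct) were seeded at 2,000 per well, rested 5 hr at 37C, then exposed to DMSO-dissolved compounds for 24 hr. Activation was read as luciferase luminescence.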
# [8] = biological target: Aryl hydrocarbon receptor (Homo sapiens) (UniProt P35869); test: qHTS assay to identify small molecule that activate the aryl hydrocarbon receptor (AhR) signaling pathway (AID 743085); also: nearly all actives have a fitted effect of over 15% in size; also: potency is read from the fitted curve at half-maximal effect;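 as to activation: HG2L7.5c1 human HepG2 liver cells with stably integrated DRE-driven firefly reporter; series mostly up to about 70 µM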
# Chain of Aryl hydrocarbon receptor (Homo sapiens) (P35869 whole entry, looked up): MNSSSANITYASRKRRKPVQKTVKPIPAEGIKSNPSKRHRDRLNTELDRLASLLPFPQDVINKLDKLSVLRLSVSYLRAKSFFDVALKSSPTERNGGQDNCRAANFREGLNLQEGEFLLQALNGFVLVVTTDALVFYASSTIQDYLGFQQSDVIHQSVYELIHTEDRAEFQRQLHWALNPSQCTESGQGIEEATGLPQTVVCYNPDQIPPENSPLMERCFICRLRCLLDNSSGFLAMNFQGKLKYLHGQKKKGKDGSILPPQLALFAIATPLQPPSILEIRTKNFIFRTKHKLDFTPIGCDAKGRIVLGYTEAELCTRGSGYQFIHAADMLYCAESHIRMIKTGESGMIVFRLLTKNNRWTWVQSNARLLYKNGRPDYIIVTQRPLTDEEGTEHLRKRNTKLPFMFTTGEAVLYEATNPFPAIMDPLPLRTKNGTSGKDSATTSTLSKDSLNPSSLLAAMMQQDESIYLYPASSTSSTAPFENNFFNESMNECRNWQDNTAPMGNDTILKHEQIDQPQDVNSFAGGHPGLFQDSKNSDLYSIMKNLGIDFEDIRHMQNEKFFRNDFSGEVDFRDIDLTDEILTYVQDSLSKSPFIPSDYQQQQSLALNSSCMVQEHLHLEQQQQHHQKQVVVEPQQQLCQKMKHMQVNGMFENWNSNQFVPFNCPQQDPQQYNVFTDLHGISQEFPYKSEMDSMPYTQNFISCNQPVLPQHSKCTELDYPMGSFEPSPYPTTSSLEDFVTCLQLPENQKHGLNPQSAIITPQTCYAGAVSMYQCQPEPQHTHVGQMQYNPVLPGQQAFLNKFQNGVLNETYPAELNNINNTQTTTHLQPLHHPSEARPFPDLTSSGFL
# Outline: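 Cell line HG2L7.5c1 (human hepatoma, 20× DRE-luc). Plated, 5 h 37C, compound/DMSO added, 24 h 37C. CellTiter-Fluor 30 min 37C → fluorescence; then ONE-Glo 30 min RT → luminescence.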
Structure (SMILES),Potency [1],Potency [2],Potency [3],Potency [4],max activation [5],Potency [6],Potency [7],Potency [8],Potency [5]
OC[C@H]1O[C@@H](O[C@H]2[C@H](O)[C@@H](O)[C@H](O)O[C@@H]2CO)[C@H](O)[C@@H](O)[C@@H]1O,inactive,inactive,inactive,inactive,-4.71% (inactive),inactive,inactive,–,–
CC[C@H](C)[C@H](NC(=O)[C@H](Cc1ccccc1)NC(=O)[C@H](C)NC(=O)[C@H](CC(=O)O)NC(=O)[C@H](CCCCN)NC(=O)[C@H](CO)NC(=O)[C@@H]1CCCN1C(=O)[C@@H]1CCC(=O)N1)C(=O)NCC(=O)N[C@@H](CC(C)C)C(=O)N[C@@H](CCSC)C(N)=O ([pGlu]PSKDAFIGLM-NH2),inactive,inactive,inactive,inactive,-3.14% (inactive),inactive,inactive,–,–
CC(C)(C)NCC(O)CSc1nc(-c2ccc(C(N)=O)s2)cs1 (stereo not drawn),inactive,inactive,inactive,inactive,-4.09% (inactive),inactive,inactive,–,–
Cc1cc2nc3c(=O)[nH]c(=O)nc-3n(C[C@H](O)[C@H](O)[C@H](O)COP(=O)(O)OP(=O)(O)OC[C@H]3O[C@@H](n4cnc5c(N)ncnc54)[C@H](O)[C@@H]3O)c2cc1C,–,–,–,inactive,-0.0695% (inactive),inactive,inactive,inactive,–
NC(=O)c1ccc[n+]([C@@H]2O[C@H](COP(=O)([O-])OP(=O)(O)OC[C@H]3O[C@@H](n4cnc5c(N)ncnc54)[C@H](O)[C@@H]3O)[C@@H](O)[C@H]2O)c1,inactive,inactive,inactive,inactive,-1.3% (inactive),inactive,inactive,–,–
NC(N)=NCC1COc2ccccc2O1 (stereo not drawn),inactive,inactive,inactive,inactive,-4.35% (inactive),inactive,inactive,–,–
CO/N=C(\C(=O)N[C@@H]1C(=O)N2C(C(=O)O)=C(CSc3nnnn3C)CS[C@H]12)c1csc(N)n1,inactive,inactive,inactive,inactive,-3.46% (inactive),inactive,inactive,–,–
C#C[C@]1(O)CC[C@H]2[C@@H]3CCC4=C/C(=N/O)CC[C@@H]4[C@H]3CC[C@@]21CC,–,inactive,–,inactive,6.76% (inactive),inactive,4.47 µM (active),inactive,–
CCCCCCCCCCCCCCCCCCCCCCO,inactive,inactive,inactive,inactive,-1.89% (inactive),inactive,inactive,–,–
CCOC(=O)c1c[nH]c2cc(OCC(C)C)c(OCC(C)C)cc2c1=O,inactive,inactive,inactive,inactive,-0.745% (inactive),inactive,inactive,–,–
NCc1ccccc1CC(=O)N[C@@H]1C(=O)N2C(C(=O)O)=C(CSc3nnnn3CC(=O)O)CS[C@H]12,inactive,inactive,inactive,inactive,-0.103% (inactive),inactive,inactive,–,–
CN1c2cc(O)c(N=NC(N)=O)cc2CC1S(=O)(=O)O (stereo not drawn),–,–,inactive,inactive,0.153% (inactive),inactive,inactive,–,–
COc1cc2c(cc1OC)[C@@H](c1ccccc1)CN(C)CC2,inactive,inactive,inactive,inactive,1.99% (inactive),inactive,–,inactive,–
CC(C)c1nc(N(C)S(C)(=O)=O)nc(-c2ccc(F)cc2)c1/C=C/C(O)CC(O)CC(=O)O (stereo not drawn),inactive,inactive,inactive,inactive,0.498% (inactive),–,inactive,inactive,–
C#C[C@]1(O)CC[C@H]2[C@@H]3CCC4=CC(=O)CC[C@@H]4[C@H]3C(=C)C[C@@]21CC,inactive,inactive,inactive,inactive,–,inactive,–,inactive,7.94 µM (active)
CC1CCC(NC(=O)N(CCCl)N=O)CC1 (stereo not drawn),inactive,inactive,inactive,inactive,–,inactive,–,–,5.01 µM (active)
CO[C@H]1O[C@@H]2O[C@@]3(C)CC[C@H]4[C@H](C)CC[C@@H]([C@H]1C)[C@@]24OO3,inactive,inactive,inactive,inactive,-2.27% (inactive),inactive,–,inactive,–
CO[C@H]1C[C@@H]2CC[C@@H](C)[C@@](O)(O2)C(=O)C(=O)N2CCCC[C@H]2C(=O)O[C@H]([C@H](C)C[C@@H]2CC[C@@H](OCCO)[C@H](OC)C2)CC(=O)[C@H](C)/C=C(\C)[C@@H](O)[C@@H](OC)C(=O)[C@H](C)C[C@H](C)/C=C/C=C/C=C/1C,11.9 µM (active),11.9 µM (active),–,inactive,-9.27% (inactive),inactive,–,inactive,–
COC(=O)[C@H]1[C@H]2C[C@@H]3c4[nH]c5ccccc5c4CCN3C[C@H]2C[C@@H](OC(=O)c2cc(OC)c(OC)c(OC)c2)[C@@H]1OC,6.68 µM (active) and inactive,inactive,–,inactive,-18.7% (inactive),–,inactive,13.3 µM (active) and 6.68 µM (active),–
S=C1SCN(Cc2ccccc2)CN1Cc1ccccc1,inactive,inactive,–,inactive,2.55% (inactive),–,14.1 µM (active),inactive,–
Nc1nc(=O)n([C@@H]2CS[C@H](CO)O2)cc1F,–,inactive,–,inactive,2.33% (inactive),inactive,inactive,–,–
Nc1ncnc2c1ncn2[C@@H]1O[C@H](COP(=O)(O)OP(=O)(O)OP(=O)(O)O)[C@@H](O)[C@H]1O,–,inactive,inactive,inactive,2.22% (inactive),inactive,inactive,–,–
CSc1nc2cc(Oc3cccc(Cl)c3Cl)c(Cl)cc2[nH]1,inactive,inactive,inactive,inactive,-0.842% (inactive),inactive,–,–,–
